Source: PubChem BioAssay (The Scripps Research Institute Molecular Screening Center)
The list is not random: actives were taken first. Their share in the collection is about 3.4%.
GPR151 ag – human GPR151 activation; PathHunter beta-arrestin GPR151 cells, luminescence; activation, % at 11.2 µM; 650,000 tested, 1% active; AID 1508602; in the data active = activation above about 4.9%
FBW7 act – activators of human E3 ligase FBW7; Q969H0; AlphaScreen FBW7–phospho-cyclin E peptide binding, activator screen; normalized activity (activation), % at 26.1 µM; 650,000 tested, 0.13% active; in the data active = normalized activity above about 1.9%;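 note: purified mutant Fbw7 with reduced substrate affinity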
MITF primary – human MITF inhibition, primary screen. O75030. AlphaScreen MITF homodimerization, bead proximity signal. inhibition, % at 2.6 µM. 650,000 tested, 0.91% active. AID 1259374; in the data active = inhibition above about 50%
TEAD-YAP inh – TEAD-YAP interaction inhibition. HEK-TIYL cells, TEAD-Gal4/YAP UAS-luciferase luminescence. inhibition, % at 9.12 µM. AID 1259422. 640,000 tested, 1.4% active; in the data active = inhibition above about 32%
Hits are given with their value; 0 = inactive.

SMILES	GPR151 ag	FBW7 act	MITF primary	TEAD-YAP inh
CCc1cc(-c2[nH]ncc2-c2ccc3c(c2)OCCO3)c(O)cc1OC	0	0	0	63
CCc1c(C)sc2ncn(C3CCN(C(=O)Cc4ccsc4)CC3)c(=O)c12	0	0	0	45
C[C@H](O)[C@H]1NC(=O)[C@@H]2C[C@H](NCc3ccccc3)CN2C1=O	0	0	0	0
CCNc1nc(NCCc2ccc(O)cc2)c2ncn(-c3ccsc3)c2n1	0	0	0	0
CCOC(=O)c1c(N)sc(C(=O)Nc2cccc(OC)c2)c1C	0	0	0	51.6
COc1ccc(Cl)cc1NC(=O)Cn1cnc2c(cnn2C(C)(C)C)c1=O	0	0	0	0
COc1ccccc1NC(=O)Cn1c(C)nc2ccccc21	0	0	0	35
COc1ccc(Nc2cc(C)nc3ccc(OC)cc23)cc1	0	0	0	0
Nc1ccc(N2C(=O)c3ccc(N)cc3C2=O)cc1	0	0	0	34.4
COc1cccc(C2(CC(=O)N3CCN(C)C(C)C3)CC(=O)N(CCN(C)C)C2=O)c1 (centres undefined)	0	0	0	0
CC(=O)C1CC(CC#N)C1(C)C (centres undefined)	0	0	0	0
c1ccc(C2=NNC(c3ccccc3)=NN2)cc1	0	0	0	42
O=C1OCc2cc(NS(=O)(=O)c3ccc(Br)s3)ccc21	0	0	0	0
Cc1ccc2c(c1)C1CN(C)CCC1N2C(=S)NC(=O)c1ccco1 (centres undefined)	0	0	0	0
NC(=O)c1ncsc1Nc1ccnc(Nc2ccc(N3CCOCC3)cc2)c1	0	0	0	0
Cc1nn(C)c(C)c1-c1nc(NCCCN2CCCC2=O)c2ncn(-c3ccsc3)c2n1	0	0	0	55.9
CCN(CC)c1ccc(C2CC(c3ccc(C)cc3)=NN2C(=O)CCC(=O)O)cc1 (centres undefined)	0	0	0	46
Cc1c(Cl)cccc1S(=O)(=O)N1CCC(n2nnc3ccccc32)CC1	0	0	0	0
COc1ccc(NC(=S)NCC(c2ccco2)N2CCCC2)cc1 (centres undefined)	0	0	0	0
Cc1ccc(C2=Nn3c(nnc3-c3ccccc3)SC2)cc1	0	0	0	59.7
Nc1nnnn1/N=C/C=C/c1cccc([N+](=O)[O-])c1	0	0	0	0
O=C(Nc1cc(=O)[nH]c(=O)[nH]1)c1cccc(Cl)c1	0	0	0	40
COC(=O)c1[nH]c2c(c1C)C(=O)CC(c1ccc(F)cc1)C2 (centres undefined)	0	0	0	40
C=CCNc1ncnc2scc(-c3ccccc3)c12	0	0	0	38
COC(=O)CSc1nnc(CNC(=O)c2cccc(F)c2)n1-c1cc(C)ccc1C	0	0	0	0
SMILES	GPR151 ag	FBW7 act	MITF primary	TEAD-YAP inh
O=C(O)CNc1nc2ccccc2s1	0	0	0	0
COc1cc(Nc2nc(Nc3nc4ccccc4n3C)nc3c2ncn3-c2ccsc2)cc(OC)c1OC	0	0	0	37
COc1ccc(N2C(=O)NC3CC2(C)Oc2ccc(Cl)cc23)cc1OC (centres undefined)	0	2.2	0	0
COc1ccccc1C(Nc1cc(C)ccn1)c1ccc2cccnc2c1O (centres undefined)	0	0	0	83.8
CCOC(=O)c1[nH]c(C)c(C(=O)OCC(=O)Nc2sccc2C(N)=O)c1C	0	0	0	32
CCOc1cc2sc(N3CCC(C(=O)O)CC3)nc2cc1Br	0	0	0	47
C=CCn1c(SCC(=O)Nc2nccs2)nnc1-c1ccccc1O	0	0	0	61
O=C(c1c[nH]c2ncccc12)C(F)(F)F	0	0	0	0
Oc1c(C(c2ccco2)N2CCN(c3ccccc3)CC2)sc2ncnn12 (centres undefined)	0	0	0	0
COc1ccc(-c2ccc(C(=O)NCc3ccco3)c(N(C)C)n2)cc1	0	0	0	0
COc1cccc2sc(Nc3nc(-c4ccncc4)cs3)nc12	0	0	0	45
